Test results: PubChem BioAssay (NCATS)
Records with an inconclusive call do not appear. The source made the active and inactive calls. Unless noted, no rule for the calls is given here.

Tests used:
[1] = qHTS profiling of the MIPE4 collection as inhibitors of Plasmodium falciparum (3D7) proliferation (AID 743344);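 also: scaled between DMSO vehicle wells and 0.29 µM artemisinin as full inhibition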; settings: P. falciparum 3D7 in erythrocytes, SYBR Green DNA fluorescence, 72 h; at 28.5 µM unless noted
Outline: (§1)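 Erythrocytes infected with P. falciparum (0.3% parasitemia, 2.5% hematocrit) incubated with compounds 72 h at 37 C, 5% CO2. Lysis with saponin/Triton buffer containing SYBR Green I, overnight at room temperature in the dark; DNA fluorescence (485/535 nm) normalised to 0.29 uM artemisinin and DMSO.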

[2] = qHTS profiling of the MIPE4 collection as inhibitors of Plasmodium falciparum (DD2) proliferation (AID 743345); settings: P. falciparum Dd2 in erythrocytes, SYBR Green DNA, 72 h; at 28.5 µM unless noted
Outline: as §1

[3] = qHTS profiling of the MIPE4 collection as inhibitors of Plasmodium falciparum (DD2) proliferation (Rep 2) (AID 743346); settings: P. falciparum Dd2 in erythrocytes, SYBR Green DNA, 72 h; at 28.5 µM unless noted
Outline: as §1

[4] = High-throughput drug toxicity screening in the BPDCN cell line Gen2.2 (AID 1224824); settings: Gen2.2 BPDCN cells; at 45.8 µM (top of the series) unless noted;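 also: cells exposed to compounds for 48 h before reading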
Outline: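 Gen2.2 cells (500/well) in phenol red-free RPMI with 10% FBS were exposed to compounds for 48 h at 37 °C, 5% CO2. Viability was read by CellTiter-Glo luminescence and normalized to DMSO (100%) and 9.2 uM bortezomib (0%).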

[5] = High-throughput drug toxicity screening in the BPDCN cell line Cal-1 (AID 1224825); settings: Cal-1 BPDCN cell viability, qHTS; at 45.8 µM (top of the series) unless noted
Outline: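 Cal-1 cells, 500 per well in phenol-red-free RPMI with 10% FBS, exposed to compounds for 48 hours at 37C, 5% CO2. Viability read by CellTiter-Glo luminescence; percent activity normalized to DMSO (100%) and 9.2 uM bortezomib final (0%).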

[6] = qHTS assay for measurement of the activity of small molecule inhibitors on Zika virus induced Caspase-3 activity in human iPSC derived neural progenitor cells (hNPCs) (AID 1224857; active = well fitted curve in the direction sought with a large enough effect; an effect the other way counts as inactive or inconclusive; also: nearly all actives have a fitted effect of over 65% in size; also: potency is read from the fitted curve at half-maximal effect)
Outline: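 Caspase-3/7 induction by a 6-hour ZIKV infection was quantified with a luminescent Caspase-Glo 3/7 reagent incubated 30 minutes at room temperature. Compounds were preincubated with hNPCs for 1 hour; inhibition was calculated against uninfected and infected control wells.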

[7] = qHTS assay for measurement of the activity of small molecule inhibitors on Zika virus induced Caspase-3 activity in human astrocytoma cells (AID 1224859; active = well fitted curve in the direction sought with a large enough effect; an effect the other way counts as inactive or inconclusive;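 also: plate controls were ZIKV-infected untreated cells for no effect and uninfected cells for full effect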)
Outline: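 In SNB-19 cells plated at 250 cells/well and grown 16-20 h, compounds were applied 1 h before ZIKV (2 FFU/cell). Six hours later caspase-3/7 luminescence was recorded.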

[8] = qHTS Screen of the MIPE 4.0 Collection Against Ewings Sarcoma (RDES) (AID 1259252; active = well fitted curve in the direction sought with a large enough effect; an effect the other way counts as inactive or inconclusive; also: nearly all actives have a fitted effect of over 35% in size; also: potency is read from the fitted curve at half-maximal effect)
Outline: (§2)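 Dose series incubated 48 h with cells in RPMI plus 5% FBS, glutamine and penicillin/streptomycin; cell viability then quantified via CellTiter-Glo.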

[9] = qHTS Screen of the MIPE 4.0 Collection Against Ewings Sarcoma (EW8) (AID 1259255; active = well fitted curve in the direction sought with a large enough effect; an effect the other way counts as inactive or inconclusive; also: nearly all actives have a fitted effect of over 35% in size; also: potency is read from the fitted curve at half-maximal effect;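 as to viability: 100% = DMSO-treated cells and 0% = medium-only wells without cells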)
Outline: as §2

[10] = qHTS assay to identify small molecule inhibitors of chordoma cells - UCH-1 (AID 1259355; active = well fitted curve in the direction sought with a large enough effect; an effect the other way counts as inactive or inconclusive; also: % is scaled to controls: 0 for no effect and ±100 for the full control effect; nearly all actives have a fitted effect of over 55% in size)
Outline: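 Cells (800/well) were seeded and left overnight at 37 C, 5% CO2, then treated with drugs at 15 concentrations plus a combination mix of auranofin, camptothecin, doxorubicin, rubitecan and topotecan. Viability after 48hr was read by CellTiter-Glo luminescence.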

[11] = qHTS assay to identify small molecule inhibitors of chordoma cells - UCH-2 (AID 1259356; active = well fitted curve in the direction sought with a large enough effect; an effect the other way counts as inactive or inconclusive; also: % is scaled to controls: 0 for no effect and ±100 for the full control effect)
[12] = qHTS profiling of the MIPE4 collection as inhibitors of Plasmodium falciparum (HB3) proliferation (AID 743347);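 also: plate controls were DMSO vehicle wells for no effect and artemisinin wells for full effect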; settings: P. falciparum HB3 in erythrocytes, SYBR Green DNA, 72 h; at 28.5 µM unless noted
Outline: as §1

[13] = qHTS Screen of the MIPE 4.0 Collection Against Ewings Sarcoma (TC32) (AID 1259256; active = well fitted curve in the direction sought with a large enough effect; an effect the other way counts as inactive or inconclusive; also: nearly all actives have a fitted effect of over 45% in size; also: potency is read from the fitted curve at half-maximal effect)
Outline: as §2

SMILES | parasite growth, % of DMSO control [1] [%] | parasite growth remaining, % of DMSO control (lower = more inhibition) [2] | parasite growth, % of control (lower = inhibition) [3] [%] | cell viability, % of control (lower = more cytotoxic) [4] | viability (% of control) [5] | Potency [6] | Potency [7] | Potency [8] | Potency [9] | outcome [10] | outcome [11] | growth, % of control [12] [%] | Potency [13]
CC(C)CN(C[C@@H](O)[C@H](Cc1ccccc1)NC(=O)O[C@H]1CO[C@H]2OCC[C@H]21)S(=O)(=O)c1ccc(N)cc1 | 42.7 | 19.4% | 101 | 118% | 117% | inactive | inactive | 2.09 µM (active) | 1.32 µM (active) | inactive | inactive | – | –
FC(F)(F)c1ccc(C=Cc2nc(COc3ccc(CCCCn4ccnn4)cc3)co2)cc1 | 77.3 | 85.5% | 62.6 | 102% | 17.8% | inactive | inactive | 0.059 µM (active) | 0.743 µM (active) | – | – | 83.1 | 0.0332 µM (active)
N#CC(=C1Nc2ccccc2S1)c1ccnc(OCc2ccc(CN3CCOCC3)cc2)n1 | 14.1 | 57.9% | 35.2 | 5.77% | 2.57% | inactive | inactive | 7.43 µM (active) | 5.26 µM (active) | – | – | 10.8 | 7.43 µM (active)
C=CC[N+]1([C@H]2C[C@H]3[C@@H]4CC[C@H]5C[C@H](O)[C@@H](N6CCOCC6)C[C@]5(C)[C@@H]4CC[C@]3(C)[C@H]2OC(C)=O)CCCC1 | 31.1 | 41% | 21.1 | 168% | 116% | inactive | inactive | inactive | inactive | – | – | 40.8 | inactive
CC(C)[C@H](O)C(=O)N[C@@H](C)C(=O)N[C@@H]1C(=O)N(C)CCc2ccccc21 | 13.3 | 14.9% | 26.2 | 95.1% | 95.1% | inactive | inactive | 16.6 µM (active) | inactive | – | – | 17.8 | inactive
CN1CCN(c2cccc(Nc3nc4c(-c5ccc(S(C)(=O)=O)cc5)cccn4n3)c2)CC1 | 11.4 | 11.3% | 11.4 | 83% | 50.9% | inactive | inactive | 3.72 µM (active) | 5.9 µM (active) | – | – | 10.2 | 2.35 µM (active)
NS(=O)(=O)c1ccc(Nc2nc(OCC3CCCCC3)c3[nH]cnc3n2)cc1 | 17.4 | 13.9% | 24.8 | 12% | 9.86% | inactive | inactive | 5.9 µM (active) | – | – | – | 11 | 16.6 µM (active)
Cc1nc2c([nH]1)CCN(C(=O)c1ccc(NC(=O)c3ccccc3-c3ccccc3)cc1)c1ccccc1-2 | 5.23 | 8.18% | 13.3 | 48.7% | 55.1% | inactive | inactive | inactive | – | – | – | 9.61 | inactive
Cn1cnc(-c2cc3nccc(Oc4ccc(NC(=S)NC(=O)Cc5ccccc5)cc4F)c3s2)c1 | 8.29 | 23.6% | 28.5 | 131% | 8.37% | inactive | inactive | 20.9 µM (active) | – | – | – | 12 | 18.7 µM (active)
CC[C@H](NC(=O)[C@H](C)NC)C(=O)N1C[C@@H](O)C[C@H]1Cc1c(-c2[nH]c3cc(F)ccc3c2C[C@H]2C[C@H](O)CN2C(=O)[C@H](CC)NC(=O)[C@H](C)NC)[nH]c2cc(F)ccc12 | 4.9 | 8.23% | 6.15 | 19.2% | 7.23% | inactive | inactive | inactive | inactive | – | – | 6.85 | –
C[C@@H](NC(=O)c1ncnc(N)c1Cl)c1ncc(C(=O)Nc2cc(C(F)(F)F)c(Cl)cn2)s1 | 63.1 | 87.8% | 58.8 | 2.67% | 66.8% | inactive | inactive | 23.5 µM (active) | – | – | – | 60.9 | 23.5 µM (active)
O[C@@H](COc1cccc2ncccc12)CN1CCN(C2c3ccccc3[C@@H]3[C@H](c4ccccc42)C3(F)F)CC1 (some centres not stated) | 47.1 | 65.6% | 54.1 | 4.83% | 6.33% | 26.4 µM (active) | inactive | 20.9 µM (active) | 23.5 µM (active) | – | – | 63.5 | –
CC[C@H](C=C[C@@H](C)[C@H]1CC[C@H]2[C@@H]3CC=C4C[C@@H](O)CC[C@]4(C)[C@@H]3CC[C@]12C)C(C)C | – | 104% [at 9.64 µM] | – | 72.7% [at 23.2 µM] | 108% [at 23.2 µM] | inactive | inactive | inactive | inactive | – | – | – | –
C[C@]12C=CC(=O)C=C1CC[C@@H]1[C@@H]2[C@@H](O)C[C@@]2(C)[C@@H]1CC[C@]2(O)C(=O)CO | 84.7 | 100% | 86.4 | 87.5% | 14.3% | inactive | inactive | inactive | – | – | – | – | inactive
